From PubChem BioAssay AID431 (Sanford-Burnham Center for Chemical Genomics, 2006) come the findings set out here.

The campaign covered roughly 63,000 compounds. About 1,100 (1.7%) were called active. This excerpt belongs to a sample that is enriched for actives. Potency and affinity values are given separately. Values without a mark were called inactive.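 How the source made its calls: active means compounds whose percent cytotoxicity in the single-dose primary screen, scaled between solvent and toxic-drug controls, exceeds 50; inactive means the rest.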

The experiment can be described thus: cytotoxicity in KRAS-transformed pancreatic duct cells, primary screen, cell-based, fluorescence, HTS (AID 431).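 Further: 0% = DMSO solvent wells and 100% = doxorubicin-treated wells.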 Conditions: HPDE-C7K KRASV12 cells, Alamar Blue viability, 48 h; at 10 µM; hits give high values.
In the case of `CCOC(=O)N1CCN(Cc2nc(-c3ccccc3)no2)CC1`, the cytotoxicity was 11.5%. The figure for `COC(=O)c1ccc(CSc2nnc(NCc3ccccc3)s2)o1` is -2.2%. As for `Cc1nc(NC(=O)c2ccccc2)sc1-c1csc(N)n1`, the cytotoxicity is 58.6% (active). The figure for `OC(CCN1CCCCC1)(c1ccccc1)C1CCCCC1` (stereo not given) is 14.3%.

For `CC(Oc1ccccc1)C(=O)N1CCCc2ccccc21` (stereo not given), the cytotoxicity is -9.7%. Under `O=C(NC1CCCCC1)C(c1ccccc1F)N(Cc1ccco1)C(=O)Cn1nnc2ccccc21` (stereo not given) stands 65.1% (active); under `COc1ccc2nc(NCc3ccccc3)[nH]c2c1`, 39.9%; under `COc1ccc(C2=CC(c3ccc(OC)c(OC)c3)n3nnnc3N2)c(OC)c1` (stereo not given), 4%. Under `Cc1c(N(C)C(=O)c2ccco2)c(=O)n(-c2ccccc2)n1C` stands 8.3%; under `CCC(NC(=O)Nc1nccs1)(C(F)(F)F)C(F)(F)F`, -11.8%; under `COc1ccc(C)cc1NC(=O)CN(c1ccccc1)S(C)(=O)=O`, -2.4%. As for `CC1(C)COCN1S(=O)(=O)c1ccc(C(=O)Nc2nnc(-c3ccc(Cl)s3)o2)cc1`, the cytotoxicity was 93.6% (active). The figure for `CCOC(=O)C1CCCN(C(=O)c2ccc(CS(=O)(=O)Cc3ccccc3C)o2)C1` (stereo not given) is 16.4%. In the case of `COc1ccc(CN2CCN(S(=O)(=O)c3ccc(NC(C)=O)cc3)CC2)cc1OC`, the cytotoxicity is -2.4%.

Regarding `COc1ccc(N(CC(=O)N2CCN(c3ccccc3)CC2)S(=O)(=O)c2c(C)noc2C)cc1`, the cytotoxicity is -8.3%. The figure for `COc1ccc(N/C=C(\C#N)c2nc3ccccc3n2C)c(OC)c1` is 44.3%; for `CCn1c(SCC(=O)Nc2nc(-c3ccccc3)cs2)nnc1-c1ccccc1` it is 23.1%. The figure for `CC(C)(C)c1ccc(OCC(=O)NCc2ccco2)c(Br)c1` is 84.5% (active). The figure for `COC(=O)c1ccccc1NC(=O)NCC1CCCO1` (stereo not given) is 8.4%; for `Fc1ccccc1CSc1nnnn1-c1ccc2c(c1)OCO2` it is 2.3%.

Turning to `COc1ccccc1N(CN1C(=O)c2ccccc2C1=O)C(=O)c1cccnc1`, the cytotoxicity is -10%. Under `Cc1ccc(C(c2nnnn2Cc2cccs2)N2CCN(C(=O)c3ccco3)CC2)cc1` (stereo not given) stands 2%; under `O=C(CSc1nnc(-c2ccc(S(=O)(=O)N3CCCC3)cc2)o1)NCc1ccco1`, -15.4%. Under `CCN(CCCNC(=O)CCCn1c(=O)[nH]c2ccccc2c1=O)c1cccc(C)c1` stands -2.5%; under `CCn1c(SCC(=O)Nc2ccc(N3CCOCC3)c(Cl)c2)nnc1-c1ccc(N)cc1`, 3.4%; under `c1cncc(C(c2nnnn2C2CCCC2)N2CCCC2)c1` (stereo not given), 6%.

As to `O=S(=O)(Cc1ccccc1)NCc1ccccn1`, the cytotoxicity is 1.9%.

For `Oc1c(CN2CCOCC2)cc(COCc2ccccc2)c2cccnc12`, the cytotoxicity is 30.7%.

For the compound `CCOC(=O)c1ccc(CNC(=O)c2cc3cccc(OC)c3oc2=O)o1`, the cytotoxicity is -2.4%.

Consider `CC(=O)C1=C(C)NC(SCC(=O)c2ccc(Cl)cc2Cl)=C(C#N)C1c1ccco1` (stereo not given), for which the cytotoxicity was 40.7%.

`O=C(c1ccco1)N1CCN(C(=O)c2cc(-c3ccncc3)nc3ccc(Br)cc23)CC1`: the cytotoxicity was 1.3%. Under `COC(=O)COc1cccc(NC(=O)c2ccccc2)c1` stands -1.5%. Under `COc1ccc(Cl)cc1NS(=O)(=O)c1ccc(S(=O)(=O)N2CCCC2)cc1` stands 19.4%; under `CCCn1c(SCC(=O)NC(=O)NCc2ccco2)n[nH]c1=O`, -2.3%. Turning to `Fc1cccc(Cl)c1CSc1nnnn1-c1ccc2c(c1)OCO2`, the cytotoxicity is 51.7% (active). The figure for `O=C(Oc1c(Cl)cc(Cl)c2cccnc12)N1CCOCC1` is -2.4%. The figure for `COc1ccccc1C(=O)Nc1nnc(-c2ccc(F)cc2)o1` is -1.2%. Under `Cc1n[nH]c(C)c1S(=O)(=O)Nc1ccc2c(c1)OCCO2` stands 4.3%.

In the case of `CC(C)N=c1cc2n(-c3ccc(Cl)cc3)c3ccccc3nc-2cc1Nc1ccc(Cl)cc1`, the cytotoxicity was 68.8% (active). Consider `Cc1ccc2cccc(OC(=O)c3ccc4c(c3)OCCO4)c2n1`, for which the cytotoxicity is 54.5% (active).

Take `O=S(=O)(c1cccc(Cl)c1)N1CCCC1`: the cytotoxicity is -5.7%. As to `COc1ccccc1NC(=O)c1ccc(-c2ccccc2F)o1`, the cytotoxicity is -9%. Under `Cc1cc2c(c(=O)n1CCN(C)C)C(c1ccc(Cl)cc1)C(C#N)=C(N)O2` (stereo not given) stands -10.1%; under `CN1Cc2cc(C(=O)c3cc(Cl)cc(CSc4ncccn4)c3O)cnc2NC1=O`, 66.2% (active); under `O=C(COc1ccccc1)Nc1cccc(-c2nnc(-c3ccccc3)o2)c1`, 8.5%. Under `CCC(C)(C)n1nnnc1C(c1ccc(C)cc1)N1CCN(Cc2cccnc2)CC1` (stereo not given) stands -32%; under `O=C(NCc1nc2ncc(Br)cc2[nH]1)c1ccccc1`, -7.6%; under `CC(C)c1nc(SCc2ccccn2)c2c(=O)n(C)c(=O)n(C)c2n1`, 1.9%. As for `COc1ccc(N=C2SC(CC(=O)Nc3ccc(OC)cc3OC)C(=O)N2C)cc1` (stereo not given), the cytotoxicity was -10.8%. As to `CN1C(=O)CSc2ccc(NC(=O)Nc3ccccn3)cc21`, the cytotoxicity is -13.1%. Under `O=C(COc1cc(=O)n2c(n1)SCCC2)c1ccccc1` stands -1.2%.

With `Cc1cc(C)nc(NS(=O)(=O)c2ccccc2)n1`, the cytotoxicity was 16.4%. Under `Cc1cc(/C=N\O)c(C)n1-c1ccncc1` stands 3.4%. Under `COc1ccccc1-c1nn2c(-c3ccccc3Cl)nnc2s1` stands -7.7%. On to `Cc1ccccc1OCCCC(=O)Nc1ccc(N2CCOCC2)cc1`, for which the cytotoxicity is 1.2%. Under `CCOC(=O)C1=C(N)Oc2cc(C)oc(=O)c2C1c1cccnc1` (stereo not given) stands 4.4%. The figure for `Cc1ccc(C#N)c(SCc2cc3c(cc2Cl)OCO3)n1` is 2.4%.

With `Cc1csc(SCc2c(C(=O)O)oc3ccccc23)n1`, the cytotoxicity is -0.8%. Turning to `Cc1cc(N2CCN(C(c3ccccc3)c3ccc(Cl)cc3)CC2)n2ncnc2n1` (stereo not given), the cytotoxicity was 8.1%. The figure for `O=C(NCCc1ccccc1)c1ccnc(/C=N/O)c1` is -14.3%.
